Screens deposited in PubChem BioAssay by National Center for Advancing Translational Sciences (NCATS).
Vif-APOBEC3G blk – inhibitors of Vif-APOBEC3G interaction; HeLa A3G-eYFP + Vif (tagged APOBEC3G with the HIV-1 protein that degrades it), YFP fluorescence, overnight; actives 0.076% (n = 410,000); Potency, µM (top dose mostly 46.1 µM), for the others: top-dose activity, negative = active, actives largely listed as inhibitors; Q9HC16; also: potency is read from the fitted curve at half-maximal effect; % is scaled to controls: 0 for no effect and ±100 for the full control effect; nearly all actives have a fitted effect of over 60% in size
Target sequence (Q9HC16 whole entry, looked up): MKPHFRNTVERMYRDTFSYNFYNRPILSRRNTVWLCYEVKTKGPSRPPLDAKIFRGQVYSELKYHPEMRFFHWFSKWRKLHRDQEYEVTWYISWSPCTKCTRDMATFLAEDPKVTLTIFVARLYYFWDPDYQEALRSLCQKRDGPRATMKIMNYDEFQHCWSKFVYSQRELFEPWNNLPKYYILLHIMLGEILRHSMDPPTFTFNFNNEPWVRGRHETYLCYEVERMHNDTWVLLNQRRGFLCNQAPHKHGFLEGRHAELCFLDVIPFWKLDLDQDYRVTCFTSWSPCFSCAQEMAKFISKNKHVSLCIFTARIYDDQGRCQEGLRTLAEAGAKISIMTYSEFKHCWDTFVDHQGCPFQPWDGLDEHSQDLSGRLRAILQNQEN
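HeLa cells stably expressing Vif and C-terminally eYFP-tagged A3G, seeded overnight at 37 deg C, then exposed to compound by pintool overnight at 37 deg C. Rise in yellow fluorescence (Ex 488/Em 500-530, Acumen) marks blocked Vif-driven A3G degradation.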
IL-1B inflam inh – inflammasome signaling inhibition, IL-1 beta readout | actives 4.7% (n = 360,000) | activity change, % at 57.5 µM | THP-1 LPS/ATP IL-1B secretion, AlphaLISA, 16 h; stronger effect = lower value | AID 743279; in the data active = activity change below about -50%; inconclusive = mostly about -30% to -49%; also: % is scaled to controls: 0 for no effect and ±100 for the full control effect
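THP-1 cells pretreated 1 hr with compounds (up to 57.5 uM final), then stimulated with LPS (250 ng/mL final) plus ATP (1.25 mM final); secreted IL-1B measured by AlphaLISA after 16 hr, decreased signal indicating inhibition.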
Giardia kill – Giardia lamblia killing; Giardia lamblia trophozoite viability; activity change, % at 7.66 µM, hits read low; actives 0.15% (n = 340,000); in the data active = activity change below about -80%; inconclusive = between about -30% and that limit;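 also: parasites exposed to compound for two days anaerobically before the ATP read; % is scaled to controls: 0 for no effect and ±100 for the full control effect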
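Media and compound were dispensed first, then trophozoites at 100 cells/well; plates sat 48 hrs at 37 deg C without oxygen before ATP luminescence reagent was added and read after 15-30 min at room temperature.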
SW480 rereplic – DNA re-replication induction in SW480 cells; SW480 DNA re-replication, Hoechst DNA content imaging, 48 h; Potency, µM (doses to about 46.1 µM), for the others: at the top dose re-replication activation, usual class: activators; actives 1.8% (n = 340,000); also: potency is read from the fitted curve at half-maximal effect; % of control where 0% means no effect; nearly all actives have a fitted effect of over 55% in size
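Readout is total intensity of Hoechst-stained nuclei, excited at 405 nm and collected at 500-530 nm. Compound treatment lasted 48 hr at 37 C in 5% CO2 before staining.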
MCF10A rereplic – induces DNA re-replication in MCF 10a normal breast cells | actives 2.9% (n = 350,000) | AID 624296 | MCF 10A DNA re-replication, Hoechst nuclear intensity, 48 h | Potency, µM (titrated, usually from 46.1 µM), for inactives: top-dose activity, positive = re-replication, hits mostly activators; also: potency is read from the fitted curve at half-maximal effect; % of control where 0% means no effect; nearly all actives have a fitted effect of over 50% in size
Vif-A3F inh – blocks the Vif interaction with APOBEC3F. HeLa A3F-eYFP + Vif (tagged APOBEC3F with the HIV-1 protein that degrades it), YFP fluorescence increase. Potency, µM (highest dose often 46.1 µM), inactives show at the highest dose activity, negative = active. actives 0.2% (n = 390,000). AID 602313; also: potency is read from the fitted curve at half-maximal effect; % of control where 0% means no effect; nearly all actives have a fitted effect of over 65% in size
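Fluorescence increase (Ex 488/Em 500-530) after overnight compound treatment at 37 deg C flags inhibition of Vif-driven A3F-eYFP loss in stable HeLa A3F-eYFP/Vif cells seeded overnight beforehand.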
Numbers without * were called inactive; ? = inconclusive; . = no result shown; ! = not active in a repeat; [ ] = dose if it differs, or a comment. Sampled rows, rich in hits. Any-hit rate of the full collection: about 6.9%. Unless noted, calls follow the shape of the dose curve; as a rule, active = well fitted curve in the direction sought with a large enough effect; inconclusive = small, poorly fitted or top-dose-only effect, or another doubt; inactive = no such curve, though single readings can be large; an effect the other way counts as inactive or inconclusive.

SMILES	Vif-APOBEC3G blk	IL-1B inflam inh	Giardia kill	SW480 rereplic	MCF10A rereplic	Vif-A3F inh
COC(=O)c1cc2c(ccn2-c2ccc(F)cc2)n1CC(C)C	1.7%	-7.9	-13.2	?	23.1µM*	-2.6%
CCOc1ccc(C(=O)Nc2ccccc2OCc2cc(=O)n3ccccc3n2)cc1	1.0%	.	.	.	.	-3.8%
CC(C)(C)c1ccc(C(=O)Nc2ccc(F)cc2)s1	-0.5%	-61.8*	3.9	10.7%	9.4%	-8.8%
OC(CNc1ccccc1)COc1ccc(OCC(O)CNc2ccccc2)cc1 (centres undefined)	-5.3%	-50.8*	-4.2	?	?	1.3%
NS(=O)(=O)c1ccc(NC(=O)CN2CCN(c3ccc(F)cc3)CC2)cc1	2.6%	.	.	.	.	-8.9%
COc1ccc(C2C=C(c3ccccc3)Nc3nc(NC(=O)c4cccc([N+](=O)[O-])c4)nn32)cc1 (centres undefined)	-3.2%	.	.	.	.	4.8%
Cc1ccc(S(=O)(=O)Nc2cccc(-c3cn4ccsc4n3)c2)cc1	?	8.6	-15.3	?	13µM*	-3.9%
Cc1cccc(OCC(=O)Nc2ccc(S(=O)(=O)N(Cc3ccccc3)c3ccccc3)cc2)c1	1.9%	.	.	.	.	2.0%
Cc1ccc(NC(=O)c2cccc(Oc3ccc([N+](=O)[O-])cc3)c2)c(C(=O)O)c1	0.8%	33.4	2.2	4.5%	-12.0%	-25.0%
COc1ccc(-n2cc(C(=O)NCc3ccccc3Cl)c3ccccc3c2=O)cc1	7.0%	.	.	.	.	7.0%
O=C(Cc1ccccc1[N+](=O)[O-])Nc1nccs1	-0.5%	15.3	0.7	2.91µM*	1.6%	-7.2%
O=C(NC1CCCCC1)c1ccc2ccccc2c1O	-1.9%	-61.4*	.	.	.	-1.2%
Cc1c(F)cccc1NC(=O)CCC(=O)O	0.6%	5.1	21.1	-0.8%	-1.2%	9.5%
Cc1ccc(-c2cc(C(=O)NCCc3ccccc3)c3ccccc3n2)cc1C	-3.1%	.	.	.	.	-1.5%
CCOC(=O)N1CCN(c2c(NCCN3CCN(Cc4ccccc4)CC3)c(=O)c2=O)CC1	1.8%	10.8	-7.3	10.3%	10.5%	0.3%
CC(C)C1Oc2ccccc2N(CC(=O)N(C)C2CCCCC2)C1=O (centres undefined)	-0.7%	-73.5*	18.2	11.9%	?	-2.6%
COc1ccc(CNC(=O)Cc2c(C)c3c(cc(C)c4c(C)c(C)oc43)oc2=O)cc1	3.7%	.	.	.	.	-5.2%
CCN1C(=S)SC(=O)C1=C1C=C(C)N(Cc2ccco2)C(C)=C1	11.2µM*	-4.8	17.3	12.2%	4.5%	?
CCCN(C(=O)CCc1nc(-c2ccc(OC)cc2)no1)c1ccccc1F	3.3%	.	.	.	.	-0.2%
CCN(CC)C(=O)[C@H]1C[C@H](CC(=O)NCCCN(C)C)C(=O)N2CCc3c([nH]c4ccc(Cl)cc34)[C@]12C	4.2%	-51.5*	50.2	7.5%	?	0.6%
C=C(CC)C(=O)c1ccc(OCC(=O)O)c(Cl)c1Cl	?	-94.3*	-25.0	?	18.8µM*!	6.2%
CC(C)(C)N1CC(C(=O)O)CC1=O (centres undefined)	0.2%	8.1	20.1	-8.8%	4.6%	3.3%
Cc1cc(/C=N/n2cnnc2)c(C)n1-c1ccc(OCc2ccc(Cl)cc2)cc1	0.7%	-81.6*	8.0	2.2%	?	?
O=C(CN1CCNCC1)NC1CCCCC1	.	.	.	-2.6%	-0.5%	.
Cc1[nH]nc(C(F)(F)F)c1N=NN1CCOCC1	0.0%	-10.4	11.0	?	3.66µM*	3.3%
COc1nc(C#N)nc(N2CCCC2)n1	-0.7%	.	12.9	.	.	.
Nc1c(C(=O)c2ccccc2)sc2nsc(SCCN3CCOCC3)c12	?	.	9.6	?	13µM*	3.55µM*
Cc1nc(SCC(=O)Nc2ccc(CN3CCCC3)cc2)c2c(C)c(C)sc2n1	-0.6%	-93.9*	-14.1	0.7%	?	-4.2%
N#Cc1ccccc1Sc1ccccc1C(=O)N1CCOCC1	1.6%	9.6	-15.6	-12.9%	-1.1%	-10.4%
